Inconclusive results are not listed. The source made the active and inactive calls. How the source made its calls, unless noted: active means hit-call score of the fitted dose curve at least 0.9, where 1 is the maximum; inactive means score below 0.9.
Columns and labels:
[1] = biological target: Oxysterols receptor LXR-beta (Homo sapiens) (UniProt P55055); test: ATG_LXRb_TRANS: Attagene TRANS-FACTORIAL HepG2 Assay for human Liver X Receptor beta (LXRb) (AID 2282981; active means hit-call score of the fitted dose curve at least 0.9, where 1 is the maximum); conditions: HepG2 Attagene TRANS GAL4-LXRb reporter, mRNA
Oxysterols receptor LXR-beta (Homo sapiens), sequence (P55055 whole entry, looked up, the tested form may be a part): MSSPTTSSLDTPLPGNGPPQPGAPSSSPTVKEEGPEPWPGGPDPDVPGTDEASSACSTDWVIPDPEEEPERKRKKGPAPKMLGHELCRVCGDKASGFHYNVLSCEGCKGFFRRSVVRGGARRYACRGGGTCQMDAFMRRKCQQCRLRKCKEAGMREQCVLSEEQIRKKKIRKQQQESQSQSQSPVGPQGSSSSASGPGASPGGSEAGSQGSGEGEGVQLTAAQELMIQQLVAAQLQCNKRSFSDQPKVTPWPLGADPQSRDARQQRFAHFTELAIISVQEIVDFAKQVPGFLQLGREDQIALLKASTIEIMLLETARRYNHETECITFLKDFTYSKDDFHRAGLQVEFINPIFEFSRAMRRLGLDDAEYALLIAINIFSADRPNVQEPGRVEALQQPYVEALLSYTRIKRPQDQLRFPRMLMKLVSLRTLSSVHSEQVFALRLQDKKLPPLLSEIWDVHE
Procedure, shortened: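 Cells: HepG2, transiently transfected with GAL4-UAS reporter units plus LXRb-Gal4 fusion. Treatment: 24 h. Detection: reporter mRNA by RT-PCR, 6-FAM labelling, HpaI digestion, capillary electrophoresis.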

[2] = ATG_M_06_TRANS: Attagene TRANS-FACTORIAL HepG2 Assay for M06 Transcription Factor (Internal Marker) (AID 2282983; active means hit-call score of the fitted dose curve at least 0.9, where 1 is the maximum;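 further: reporter transcript level by RT-PCR then capillary electrophoresis fluorescence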); conditions: HepG2 Attagene TRANS M06 internal marker reporter
Procedure, shortened: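 HepG2 cells transiently transfected with GAL4-UAS multiple reporter units, dosed 24 h. Reporter RNA reverse-transcribed, PCR-amplified, 6-FAM-labeled, HpaI-digested and quantified by capillary electrophoresis; this internal-marker signal fitted upward relative to DMSO.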

[3] = ATG_M_32_TRANS: Attagene TRANS-FACTORIAL HepG2 Assay for M32 Transcription Factor (Internal Marker) (AID 2282984; active means hit-call score of the fitted dose curve at least 0.9, where 1 is the maximum;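 further: transcript level of a background control reporter unit measured by RT-PCR and capillary electrophoresis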); conditions: HepG2 Attagene TRANS M32 internal marker reporter
Procedure, shortened: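 Using transiently transfected HepG2 cells exposed to test chemicals for 24 h, reporter transcripts are converted to labelled cDNA fragments and quantified by capillary electrophoresis. DMSO defines the activity baseline.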

[4] = biological target: Nuclear receptor subfamily 4 group A member 2 (Homo sapiens) (UniProt P43354); test: ATG_NURR1_TRANS: Attagene TRANS-FACTORIAL HepG2 Assay for human Nuclear Receptor Related Protein 1 (NURR1) (AID 2282985; active means hit-call score of the fitted dose curve at least 0.9, where 1 is the maximum); conditions: HepG2 Attagene TRANS reporter, mRNA readout
Nuclear receptor subfamily 4 group A member 2 (Homo sapiens), sequence (P43354 whole entry, looked up): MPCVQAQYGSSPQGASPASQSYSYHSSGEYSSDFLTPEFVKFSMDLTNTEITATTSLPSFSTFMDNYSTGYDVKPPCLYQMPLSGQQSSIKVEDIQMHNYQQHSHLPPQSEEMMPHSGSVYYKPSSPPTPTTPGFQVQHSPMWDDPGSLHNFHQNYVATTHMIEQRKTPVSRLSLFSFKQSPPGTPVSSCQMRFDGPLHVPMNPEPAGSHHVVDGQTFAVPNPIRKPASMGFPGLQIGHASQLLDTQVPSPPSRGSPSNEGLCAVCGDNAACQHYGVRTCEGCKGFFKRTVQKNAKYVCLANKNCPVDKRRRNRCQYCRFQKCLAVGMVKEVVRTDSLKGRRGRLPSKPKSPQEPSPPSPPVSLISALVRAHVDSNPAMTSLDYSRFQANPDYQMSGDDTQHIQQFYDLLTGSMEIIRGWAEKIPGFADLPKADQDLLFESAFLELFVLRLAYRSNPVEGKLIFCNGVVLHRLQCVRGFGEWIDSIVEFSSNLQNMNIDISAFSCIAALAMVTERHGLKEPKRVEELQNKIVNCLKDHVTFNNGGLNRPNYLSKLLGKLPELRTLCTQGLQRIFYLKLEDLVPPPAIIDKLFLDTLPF
Procedure, shortened: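 Cells: HepG2, transiently transfected. Exposure: 24 h. Detection: fluorescence of labelled RT-PCR products separated by capillary electrophoresis; upward fit versus DMSO.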

[5] = biological target: Transcriptional activator Myb (Homo sapiens) (UniProt P10242); test: ATG_Myb_CIS: Attagene CIS-FACTORIAL HepG2 Assay for human Myeloblastosis (Myb) Proto-Oncogene Transcription Factor (AID 2282986); conditions: HepG2 Attagene CIS-FACTORIAL Myb reporter transcription; actives raise or lower the signal
Transcriptional activator Myb (Homo sapiens), sequence (P10242 whole entry, looked up): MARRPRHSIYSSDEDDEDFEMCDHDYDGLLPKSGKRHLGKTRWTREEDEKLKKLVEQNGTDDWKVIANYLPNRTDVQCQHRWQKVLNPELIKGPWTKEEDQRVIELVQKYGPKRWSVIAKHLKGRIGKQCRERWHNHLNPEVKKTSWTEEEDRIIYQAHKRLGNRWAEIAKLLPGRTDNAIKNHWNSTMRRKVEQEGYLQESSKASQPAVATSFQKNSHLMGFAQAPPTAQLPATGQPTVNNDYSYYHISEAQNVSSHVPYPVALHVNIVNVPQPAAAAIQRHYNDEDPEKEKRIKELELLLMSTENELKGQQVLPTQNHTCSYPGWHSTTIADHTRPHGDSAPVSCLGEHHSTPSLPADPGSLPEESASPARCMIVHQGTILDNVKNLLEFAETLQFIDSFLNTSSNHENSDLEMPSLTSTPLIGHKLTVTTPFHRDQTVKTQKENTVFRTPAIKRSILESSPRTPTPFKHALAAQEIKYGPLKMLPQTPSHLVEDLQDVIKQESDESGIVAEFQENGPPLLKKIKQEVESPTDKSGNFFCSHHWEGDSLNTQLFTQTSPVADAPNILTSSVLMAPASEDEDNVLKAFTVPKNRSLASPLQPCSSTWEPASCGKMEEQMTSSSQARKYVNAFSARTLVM
Procedure, shortened: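 Endogenous transcription factor activity at a Myb-responsive cis element is reported in human liver HepG2 cells after 24 h chemical treatment. Reporter mRNA is detected by RT-PCR and capillary electrophoresis fluorescence, with DMSO as baseline.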

[6] = biological target: Nuclear respiratory factor 1 (Homo sapiens) (UniProt Q16656); test: ATG_NRF1_CIS: Attagene CIS-FACTORIAL HepG2 Assay for human Nuclear Respiratory Factor 1 (NRF1) Orphan Gene (AID 2282987); conditions: HepG2 NRF1 cis-element reporter, Attagene multiplex; actives raise or lower the signal
Nuclear respiratory factor 1 (Homo sapiens), sequence (Q16656 whole entry, looked up): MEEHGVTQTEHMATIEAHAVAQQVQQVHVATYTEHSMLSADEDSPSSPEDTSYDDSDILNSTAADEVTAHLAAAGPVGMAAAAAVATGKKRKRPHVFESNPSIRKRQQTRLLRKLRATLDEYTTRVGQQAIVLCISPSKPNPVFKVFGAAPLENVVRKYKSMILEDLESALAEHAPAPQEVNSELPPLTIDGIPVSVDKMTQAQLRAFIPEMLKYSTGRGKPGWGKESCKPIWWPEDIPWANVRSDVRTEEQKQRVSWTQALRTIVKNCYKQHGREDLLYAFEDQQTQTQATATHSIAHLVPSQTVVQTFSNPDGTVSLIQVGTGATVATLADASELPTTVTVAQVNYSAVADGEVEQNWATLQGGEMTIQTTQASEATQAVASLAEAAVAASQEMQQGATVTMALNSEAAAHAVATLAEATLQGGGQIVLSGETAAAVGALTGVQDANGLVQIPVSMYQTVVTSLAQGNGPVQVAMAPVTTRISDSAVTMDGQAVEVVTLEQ
Procedure, shortened: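 Human hepatoma HepG2 cells carrying transfected promoter-regulated reporter units were incubated with test chemicals for 24 h. Reporter transcripts were measured by RT-PCR plus capillary electrophoresis, and endpoints derived by bidirectional fitting with DMSO as baseline.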

[7] = ATG_NFI_CIS: Attagene CIS-FACTORIAL HepG2 Assay for human Nuclear Factor I (NFI) (AID 2282989); conditions: HepG2 cis-regulatory reporter, NFI response element transcription; actives raise or lower the signal
Procedure, shortened: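 Multiplexed cis-reporter system in human HepG2 cells reports native TF activity as reporter mRNA induction 24 h post-dose. Fragments labelled with 6-FAM, HpaI-digested and resolved by capillary electrophoresis; activity fitted both directions versus DMSO.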

[8] = biological target: Myc proto-oncogene protein (Homo sapiens) (UniProt P01106); test: ATG_Myc_CIS: Attagene CIS-FACTORIAL HepG2 Assay for human Myelocytomatosis (Myc) Proto-Oncogene Transcription Factor (AID 2282990); conditions: HepG2, Attagene cis-reporter transcription factor activity; actives raise or lower the signal
Myc proto-oncogene protein (Homo sapiens), sequence (P01106 whole entry, looked up, the tested form may be a part): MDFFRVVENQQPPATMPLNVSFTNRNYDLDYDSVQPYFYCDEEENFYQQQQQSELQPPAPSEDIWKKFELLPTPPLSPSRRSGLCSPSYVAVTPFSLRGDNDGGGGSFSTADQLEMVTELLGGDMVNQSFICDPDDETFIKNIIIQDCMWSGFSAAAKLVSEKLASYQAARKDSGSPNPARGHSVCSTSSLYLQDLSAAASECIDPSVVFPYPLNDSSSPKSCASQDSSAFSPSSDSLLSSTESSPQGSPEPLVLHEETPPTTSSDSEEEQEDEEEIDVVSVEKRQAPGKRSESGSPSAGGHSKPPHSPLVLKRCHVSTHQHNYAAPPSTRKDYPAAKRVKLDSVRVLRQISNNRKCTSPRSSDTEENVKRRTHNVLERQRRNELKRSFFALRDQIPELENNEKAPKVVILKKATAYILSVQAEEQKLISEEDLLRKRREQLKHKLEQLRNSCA
Procedure, shortened: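 After 24 h chemical treatment of HepG2 cells carrying multiplexed cis-regulated reporter constructs, reporter transcripts quantified by RT-PCR and capillary electrophoresis of fluorescent fragments. Gain or loss fitted against DMSO baseline.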

[9] = ATG_Oct_MLP_CIS: Attagene CIS-FACTORIAL HepG2 Assay for human Octamer-Binding Transcription Factor (Oct) (AID 2282993); conditions: HepG2 Attagene cis-factorial Oct reporter, mRNA; actives raise or lower the signal
Procedure, shortened: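 After 24 h compound exposure, transfected HepG2 cells were lysed for total RNA; reporter-specific cDNA was PCR-amplified, fluorescently labelled and sized by capillary electrophoresis. Bidirectional curve fitting used DMSO as baseline.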

[10] = BSK_3C_TissueFactor: BioMAP Diversity Plus: 3C Assay for Tissue Factor Biomarker Activity (AID 2282997); conditions: BioMAP 3C HUVEC, tissue factor biomarker readout; actives raise or lower the signal
Procedure, shortened: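 HUVEC were treated 24 h, then surface tissue factor measured by ELISA and fitted bidirectionally against DMSO. Parallel SRB total-protein staining assessed overt cytotoxicity at the same time point.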

[11] = BSK_3C_uPAR: BioMAP Diversity Plus: 3C Assay for Urokinase-type plasminogen activator receptor (uPAR) Biomarker Activity (AID 2282998); conditions: BioMAP 3C HUVEC, uPAR biomarker ELISA; actives raise or lower the signal
Procedure, shortened: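 Values derive from bidirectional curve fitting relative to DMSO, which served as baseline of activity. uPAR was measured by ELISA in human umbilical vein endothelial primary cultures 24 h after compound addition.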

[12] = BSK_3C_VCAM1: BioMAP Diversity Plus: 3C Assay for Vascular cell adhesion molecule 1 (VCAM1) Biomarker Activity (AID 2282999); conditions: BioMAP 3C HUVEC, VCAM1 ELISA, cytokine-stimulated; actives raise or lower the signal
Procedure, shortened: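 Endothelial cells from human umbilical vein are treated with test chemical. At 24 h, VCAM-1 is measured by ELISA, and responses in either direction are fitted relative to DMSO.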

[13] = BSK_4H_Eotaxin3: BioMAP Diversity Plus: 4H Assay for Eotaxin 3 Biomarker Activity (AID 2283000); conditions: primary human endothelial cells (HUVEC); actives raise or lower the signal
Procedure, shortened: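 Eotaxin-3 (CCL26) levels were measured by ELISA in HUVEC primary cultures 24 h post-dosing. Gain or loss of signal was fitted in both directions, with DMSO serving as baseline and negative control.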

[14] = biological target: human Peroxisome Proliferator-activated Receptor alpha (PPARa), PPARA (gene 5465) (UniProt Q07869); test: ATG_PPARa_TRANS: Attagene TRANS-FACTORIAL HepG2 Assay for human Peroxisome Proliferator-activated Receptor alpha (PPARa) (AID 2283001; active means hit-call score of the fitted dose curve at least 0.9, where 1 is the maximum)
human Peroxisome Proliferator-activated Receptor alpha (PPARa), PPARA (gene 5465), sequence (Q07869 whole entry, looked up, the tested form may be a part): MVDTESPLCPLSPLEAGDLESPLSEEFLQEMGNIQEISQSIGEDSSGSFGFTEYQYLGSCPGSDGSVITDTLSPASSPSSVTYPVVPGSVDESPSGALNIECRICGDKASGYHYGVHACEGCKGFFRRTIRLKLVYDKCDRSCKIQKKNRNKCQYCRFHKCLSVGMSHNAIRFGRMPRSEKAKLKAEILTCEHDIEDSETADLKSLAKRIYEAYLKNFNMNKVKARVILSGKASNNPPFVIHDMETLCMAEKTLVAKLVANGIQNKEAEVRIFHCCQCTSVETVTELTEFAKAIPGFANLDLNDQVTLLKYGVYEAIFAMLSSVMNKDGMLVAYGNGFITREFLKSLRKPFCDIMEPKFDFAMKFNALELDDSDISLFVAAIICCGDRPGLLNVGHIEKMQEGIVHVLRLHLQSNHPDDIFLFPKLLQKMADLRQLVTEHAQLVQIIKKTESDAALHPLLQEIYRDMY
Procedure, shortened: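 Reporter transcripts from GAL4-UAS units in transfected HepG2 were quantified 24 h after dosing. Detection used reverse transcription, PCR, fluorescent primer extension and capillary electrophoresis, with DMSO as baseline.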

[15] = ATG_NRF2_ARE_CIS: Attagene CIS-FACTORIAL HepG2 Assay for human Nuclear Factor Erythroid 2 Related Factor 2 (NFR2) response to Antioxidant Response Elements (ARE) (AID 2282992); conditions: HepG2 Attagene ARE/NRF2 reporter, transcription factor activity; actives raise or lower the signal;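 on AC50: reporter mRNA level measured by RT-PCR and capillary electrophoresis fluorescence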
Procedure, shortened: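 HepG2 cells transiently transfected with multiplexed cis-element reporter constructs, 24 h after chemical dosing; reporter mRNA quantified by RT-PCR, fluorescent primer extension, HpaI digestion and capillary electrophoresis. Bidirectional fit relative to DMSO.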

[16] = biological target: Hepatocyte nuclear factor 4-alpha (Homo sapiens) (UniProt P41235); test: ATG_HNF4a_TRANS: Attagene TRANS-FACTORIAL HepG2 Assay for human Hepatocyte Nuclear Factor 4 alpha (HNF4a) (AID 2282982; active means hit-call score of the fitted dose curve at least 0.9, where 1 is the maximum); conditions: HepG2 HNF4a transactivation reporter, mRNA readout
Hepatocyte nuclear factor 4-alpha (Homo sapiens), sequence (P41235 whole entry, looked up): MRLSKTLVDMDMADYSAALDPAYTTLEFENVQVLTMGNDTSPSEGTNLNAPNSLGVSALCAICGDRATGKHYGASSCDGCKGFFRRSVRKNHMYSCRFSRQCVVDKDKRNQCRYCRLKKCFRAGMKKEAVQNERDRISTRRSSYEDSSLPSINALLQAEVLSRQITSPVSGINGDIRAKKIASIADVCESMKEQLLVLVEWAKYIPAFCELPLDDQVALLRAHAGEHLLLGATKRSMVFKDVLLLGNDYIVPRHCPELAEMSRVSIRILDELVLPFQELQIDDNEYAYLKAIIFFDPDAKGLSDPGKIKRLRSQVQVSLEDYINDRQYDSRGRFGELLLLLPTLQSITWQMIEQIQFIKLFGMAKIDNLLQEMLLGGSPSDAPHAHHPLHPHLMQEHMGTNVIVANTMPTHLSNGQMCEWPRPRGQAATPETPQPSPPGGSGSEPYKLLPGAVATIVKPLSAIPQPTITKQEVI
Procedure, shortened: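 Transfected HepG2 reporter cells are dosed for 24 h; reporter RNA is reverse-transcribed, amplified, fluorescently labelled and HpaI-digested before CE sizing. Positive-direction fit against DMSO.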

[17] = ATG_NF_kB_CIS: Attagene CIS-FACTORIAL HepG2 Assay for human Nuclear Factor Kappa B (NF-kB) (AID 2282991); conditions: HepG2 Attagene cis-factorial NF-kB reporter mRNA; actives raise or lower the signal
Procedure, shortened: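 Multiplexed cis-reporter assay in transiently transfected HepG2. 24 h treatment; RNA isolated, RT-PCR, labelled fragments resolved by CE. DMSO baseline.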

[18] = biological target: Cellular tumor antigen p53 (Homo sapiens) (UniProt P04637); test: ATG_p53_CIS: Attagene CIS-FACTORIAL HepG2 Assay for human p53 Transcription Factor (AID 2282994); conditions: HepG2 p53 cis-element reporter, Attagene mRNA; actives raise or lower the signal
Cellular tumor antigen p53 (Homo sapiens), sequence (P04637 whole entry, looked up): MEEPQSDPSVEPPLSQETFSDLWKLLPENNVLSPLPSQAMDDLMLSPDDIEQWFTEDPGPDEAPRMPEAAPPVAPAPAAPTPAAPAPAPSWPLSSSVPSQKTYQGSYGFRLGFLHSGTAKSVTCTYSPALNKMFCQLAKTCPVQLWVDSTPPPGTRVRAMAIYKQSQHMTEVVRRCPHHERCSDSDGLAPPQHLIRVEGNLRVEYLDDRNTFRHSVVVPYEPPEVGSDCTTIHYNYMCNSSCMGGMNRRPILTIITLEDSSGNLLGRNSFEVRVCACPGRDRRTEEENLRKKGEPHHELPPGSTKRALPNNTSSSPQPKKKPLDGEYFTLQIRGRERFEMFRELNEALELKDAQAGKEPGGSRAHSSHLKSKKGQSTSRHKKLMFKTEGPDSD
Procedure, shortened: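 HepG2 cells transiently transfected with cis-regulated multiple reporter transcription units, dosed 24 h. Reporter mRNA measured by RT-PCR, 6-FAM primer extension, HpaI digestion and capillary electrophoresis; bidirectional fit relative to DMSO.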

Measured: AC50

CC(=O)CC(c1ccccc1)c1c(O)c2ccccc2oc1=O (stereo not given)
not listed: [15] | [16] | [17] | [18]
inactive: all other assays above

O=Cc1ccccc1C=O
not listed: [16] | [17] | [18]
inactive: all other assays above

Oc1ccc(O)cc1
active: [15] 16.6 µM | [12] 15.6 µM | [13] 20 µM
not listed: [1]
inactive: all other assays above

NC1CCCCC1
not listed: [1] | [3] | [4] | [15] | [17] | [18]
inactive: all other assays above

CC(C)c1cccc(C(C)C)c1
not listed: [1] | [2] | [3] | [4] | [14] | [18]
inactive: all other assays above

CC(C)NCC(O)c1ccc(O)c(O)c1 (stereo not given)
not listed: [1] | [3] | [14] | [16] | [17] | [18]
inactive: all other assays above

CC1=C(C)S(=O)(=O)CCS1(=O)=O
active: [18] 130 µM
not listed: [1] | [3] | [4] | [15] | [16]
inactive: all other assays above

Cc1cc(SC2=C(O)C[C@@](CCc3ccc(N)cc3)(C(C)C)OC2=O)c(C(C)(C)C)cc1CO
active: [15] 4.49 µM
not listed: [2] | [4] | [14] | [16]
inactive: all other assays above

Cc1occc(=O)c1O
not listed: [1] | [2] | [3] | [4] | [18]
inactive: all other assays above

COc1ccc(C(=O)Nc2nc3ccccc3c(NCc3ccccc3)c2C#N)cc1
active: [9] 7.37 µM
not listed: [2] | [3] | [15] | [17]
inactive: all other assays above

CCCC[C@H]1CN(CC2CCOCC2)C(=O)OC12CCN(C1(C)CCN(C(=O)c3c(C)ncnc3C)CC1)CC2
not listed: [2] | [15] | [16] | [17]
inactive: all other assays above

O=C(O)CC(O)(CC(=O)O)C(=O)O
inactive: [10] | [11] | [12] | [13]

NC=O
not listed: [3] | [15] | [18]
inactive: all other assays above

CC(C)(C)c1ccccc1
not listed: [1] | [15] | [16] | [17]
inactive: all other assays above

O=NO
not listed: [1] | [18]
inactive: all other assays above

O=C(NS(=O)(=O)/C=C/c1cccs1)c1ccc(F)cc1Br
active: [15] 44.7 µM
not listed: [1] | [2] | [4] | [14] | [16] | [17] | [18]
inactive: all other assays above

CCCC(=O)O
not listed: [1] | [2] | [3] | [14] | [15] | [18]
inactive: all other assays above

O=C(O)c1[nH]n(-c2ccc(S(=O)(=O)O)cc2)c(=O)c1N=Nc1ccc(S(=O)(=O)O)cc1
not listed: [1] | [3] | [4] | [15] | [16]
inactive: all other assays above

Nc1nc(=S)c2[nH]cnc2[nH]1
active: [9] 35.5 µM
not listed: [3] | [15] | [17] | [18]
inactive: all other assays above

C/C=C/C=C/C(=O)O
not listed: [1] | [4] | [14] | [15] | [17] | [18]
inactive: all other assays above

C/C=C/c1ccc(OC)cc1
not listed: [1] | [2] | [3] | [4] | [15] | [18]
inactive: all other assays above

N[C@@H](Cc1c[nH]c2ccccc12)C(=O)O
not listed: [2] | [4] | [16] | [18]
inactive: all other assays above

Cc1cn([C@H]2C=C[C@@H](CO)O2)c(=O)[nH]c1=O
not listed: [1] | [2] | [3] | [14] | [16] | [17] | [18]
inactive: all other assays above

OCC(O)CO
inactive: [10] | [11] | [12] | [13]

CO[C@@H]1COCC[C@@H]1N[C@@H]1CC[C@@](C(=O)N2CCc3ncc(C(F)(F)F)cc3C2)(C(C)C)C1
not listed: [1] | [2] | [3] | [4] | [14] | [16]
inactive: all other assays above

CC(C)c1cccc(C(C)C)c1NC(=O)NS(=O)(=O)c1cc(C(C)(C)O)co1
not listed: [3] | [17]
inactive: all other assays above
